The results in this text go back to the supplement of paper PMC10849652.

Of roughly 7,900 targets only a part is listed; those with a hit were picked by preference. About 0.6% of all pairs of compound and target were hits.

Sequence of MTHFD1, A0A384N5Y3 (A0A384N5Y3 whole entry, looked up): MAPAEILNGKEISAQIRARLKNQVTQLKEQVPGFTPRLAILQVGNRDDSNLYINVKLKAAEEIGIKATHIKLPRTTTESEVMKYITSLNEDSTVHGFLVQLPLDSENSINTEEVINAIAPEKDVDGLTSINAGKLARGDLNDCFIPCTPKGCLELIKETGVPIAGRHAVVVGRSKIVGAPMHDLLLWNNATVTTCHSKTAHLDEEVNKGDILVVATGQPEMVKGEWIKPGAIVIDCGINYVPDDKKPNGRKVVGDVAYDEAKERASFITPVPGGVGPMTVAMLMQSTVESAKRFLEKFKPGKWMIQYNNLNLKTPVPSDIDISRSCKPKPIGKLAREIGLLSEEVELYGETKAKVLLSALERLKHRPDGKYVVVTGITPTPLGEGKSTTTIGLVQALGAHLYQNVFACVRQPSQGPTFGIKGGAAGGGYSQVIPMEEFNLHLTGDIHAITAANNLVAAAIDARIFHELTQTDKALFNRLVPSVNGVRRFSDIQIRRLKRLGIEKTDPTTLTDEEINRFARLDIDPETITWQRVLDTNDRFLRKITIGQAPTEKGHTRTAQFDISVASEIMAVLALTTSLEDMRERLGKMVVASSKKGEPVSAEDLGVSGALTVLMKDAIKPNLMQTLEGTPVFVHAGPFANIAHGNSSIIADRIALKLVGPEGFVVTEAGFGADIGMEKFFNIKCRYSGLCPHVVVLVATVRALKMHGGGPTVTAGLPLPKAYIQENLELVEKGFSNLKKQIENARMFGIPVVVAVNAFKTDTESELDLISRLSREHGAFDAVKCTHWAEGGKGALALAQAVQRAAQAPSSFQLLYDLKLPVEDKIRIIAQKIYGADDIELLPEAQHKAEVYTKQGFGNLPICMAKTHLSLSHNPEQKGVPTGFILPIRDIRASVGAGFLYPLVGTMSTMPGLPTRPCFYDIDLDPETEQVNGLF
Sequence of UniProt Q9HCD5 (Q9HCD5 whole entry, looked up): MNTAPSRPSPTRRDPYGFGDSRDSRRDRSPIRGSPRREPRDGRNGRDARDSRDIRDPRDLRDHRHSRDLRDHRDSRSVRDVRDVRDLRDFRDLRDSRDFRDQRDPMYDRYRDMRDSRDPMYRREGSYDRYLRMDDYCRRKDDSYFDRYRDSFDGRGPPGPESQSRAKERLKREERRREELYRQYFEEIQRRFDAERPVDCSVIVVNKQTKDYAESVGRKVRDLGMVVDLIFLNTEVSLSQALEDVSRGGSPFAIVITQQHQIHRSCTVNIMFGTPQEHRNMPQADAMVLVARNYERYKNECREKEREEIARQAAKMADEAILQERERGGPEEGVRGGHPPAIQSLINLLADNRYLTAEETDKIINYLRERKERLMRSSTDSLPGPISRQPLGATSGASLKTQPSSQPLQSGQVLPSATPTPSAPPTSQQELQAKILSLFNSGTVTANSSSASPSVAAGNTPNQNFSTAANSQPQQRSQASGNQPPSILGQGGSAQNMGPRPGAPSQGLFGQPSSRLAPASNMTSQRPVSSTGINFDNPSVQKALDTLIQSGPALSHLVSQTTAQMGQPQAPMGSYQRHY
Sequence of UniProt Q9Y605 (Q9Y605 whole entry, looked up): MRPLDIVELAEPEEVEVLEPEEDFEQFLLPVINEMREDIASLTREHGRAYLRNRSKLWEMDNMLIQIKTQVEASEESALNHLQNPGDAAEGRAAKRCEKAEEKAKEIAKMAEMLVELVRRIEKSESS
Sequence of UniProt O43913 (O43913 whole entry, looked up): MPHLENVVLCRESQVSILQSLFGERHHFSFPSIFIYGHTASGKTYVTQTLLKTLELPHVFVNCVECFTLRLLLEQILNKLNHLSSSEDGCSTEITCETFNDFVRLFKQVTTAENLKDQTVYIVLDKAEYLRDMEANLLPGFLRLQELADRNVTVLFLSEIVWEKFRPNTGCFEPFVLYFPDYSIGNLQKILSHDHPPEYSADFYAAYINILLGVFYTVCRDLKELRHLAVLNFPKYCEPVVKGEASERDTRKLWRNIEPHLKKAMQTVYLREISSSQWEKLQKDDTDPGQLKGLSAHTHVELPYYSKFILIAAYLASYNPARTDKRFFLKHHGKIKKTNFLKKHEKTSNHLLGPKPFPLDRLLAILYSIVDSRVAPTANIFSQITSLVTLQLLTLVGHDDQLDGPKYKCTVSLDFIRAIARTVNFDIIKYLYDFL
Sequence of UniProt Q9BSU3 (Q9BSU3 whole entry, looked up): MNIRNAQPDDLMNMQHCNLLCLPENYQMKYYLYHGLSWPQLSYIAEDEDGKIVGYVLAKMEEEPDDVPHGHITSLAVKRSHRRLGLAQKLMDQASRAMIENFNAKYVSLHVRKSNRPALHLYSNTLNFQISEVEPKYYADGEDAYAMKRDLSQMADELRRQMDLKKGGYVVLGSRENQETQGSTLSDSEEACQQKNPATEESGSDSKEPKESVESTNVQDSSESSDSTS
Sequence of UniProt P51956 (P51956 whole entry, looked up): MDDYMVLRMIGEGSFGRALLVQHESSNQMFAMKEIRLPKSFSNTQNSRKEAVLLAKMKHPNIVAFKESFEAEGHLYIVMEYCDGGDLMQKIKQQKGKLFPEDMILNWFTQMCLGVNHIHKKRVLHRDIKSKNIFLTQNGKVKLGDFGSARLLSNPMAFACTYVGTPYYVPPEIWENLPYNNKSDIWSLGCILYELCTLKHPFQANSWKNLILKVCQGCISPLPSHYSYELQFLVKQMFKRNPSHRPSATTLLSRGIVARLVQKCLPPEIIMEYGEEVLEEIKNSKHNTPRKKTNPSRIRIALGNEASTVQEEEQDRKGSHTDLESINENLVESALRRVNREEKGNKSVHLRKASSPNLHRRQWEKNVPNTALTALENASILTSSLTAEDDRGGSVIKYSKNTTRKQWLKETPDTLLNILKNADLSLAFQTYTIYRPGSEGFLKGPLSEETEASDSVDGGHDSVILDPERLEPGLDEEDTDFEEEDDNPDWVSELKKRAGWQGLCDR
Sequence of UniProt Q69YL0 (Q69YL0 whole entry, looked up): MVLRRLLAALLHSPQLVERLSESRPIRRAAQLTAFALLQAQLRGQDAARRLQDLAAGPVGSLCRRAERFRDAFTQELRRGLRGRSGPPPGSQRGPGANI
Sequence of UniProt P03886 (P03886 whole entry, looked up): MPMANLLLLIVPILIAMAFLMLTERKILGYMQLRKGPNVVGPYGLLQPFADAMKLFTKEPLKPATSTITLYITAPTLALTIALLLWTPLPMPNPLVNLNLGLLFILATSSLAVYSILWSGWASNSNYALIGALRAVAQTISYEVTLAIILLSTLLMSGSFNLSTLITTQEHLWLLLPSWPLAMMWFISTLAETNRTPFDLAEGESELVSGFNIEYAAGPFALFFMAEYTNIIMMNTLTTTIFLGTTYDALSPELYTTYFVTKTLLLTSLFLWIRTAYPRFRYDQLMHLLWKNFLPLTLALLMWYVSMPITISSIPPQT
Sequence of UniProt Q8WUY8 (Q8WUY8 whole entry, looked up): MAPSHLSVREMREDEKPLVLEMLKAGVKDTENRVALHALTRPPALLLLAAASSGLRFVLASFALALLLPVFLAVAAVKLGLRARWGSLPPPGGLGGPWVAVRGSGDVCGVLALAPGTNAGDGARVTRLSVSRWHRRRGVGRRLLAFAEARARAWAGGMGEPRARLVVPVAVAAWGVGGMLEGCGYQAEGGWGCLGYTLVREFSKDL
Sequence of UniProt P25208 (P25208 whole entry, looked up): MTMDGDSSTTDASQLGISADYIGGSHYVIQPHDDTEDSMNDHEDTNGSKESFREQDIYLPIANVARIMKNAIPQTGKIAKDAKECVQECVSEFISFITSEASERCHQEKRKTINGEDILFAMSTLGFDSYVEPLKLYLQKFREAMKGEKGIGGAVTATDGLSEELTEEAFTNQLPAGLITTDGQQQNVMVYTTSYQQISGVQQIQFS
Sequence of UniProt Q9H019 (Q9H019 whole entry, looked up): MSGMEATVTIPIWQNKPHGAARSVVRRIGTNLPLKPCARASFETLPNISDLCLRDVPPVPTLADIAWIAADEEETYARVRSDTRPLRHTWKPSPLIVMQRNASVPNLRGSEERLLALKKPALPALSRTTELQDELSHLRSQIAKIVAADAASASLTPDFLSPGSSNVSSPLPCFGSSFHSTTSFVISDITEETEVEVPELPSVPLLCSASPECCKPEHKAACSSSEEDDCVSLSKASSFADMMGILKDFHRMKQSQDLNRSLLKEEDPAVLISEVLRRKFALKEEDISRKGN
Sequence of UniProt Q9H4L5 (Q9H4L5 whole entry, looked up): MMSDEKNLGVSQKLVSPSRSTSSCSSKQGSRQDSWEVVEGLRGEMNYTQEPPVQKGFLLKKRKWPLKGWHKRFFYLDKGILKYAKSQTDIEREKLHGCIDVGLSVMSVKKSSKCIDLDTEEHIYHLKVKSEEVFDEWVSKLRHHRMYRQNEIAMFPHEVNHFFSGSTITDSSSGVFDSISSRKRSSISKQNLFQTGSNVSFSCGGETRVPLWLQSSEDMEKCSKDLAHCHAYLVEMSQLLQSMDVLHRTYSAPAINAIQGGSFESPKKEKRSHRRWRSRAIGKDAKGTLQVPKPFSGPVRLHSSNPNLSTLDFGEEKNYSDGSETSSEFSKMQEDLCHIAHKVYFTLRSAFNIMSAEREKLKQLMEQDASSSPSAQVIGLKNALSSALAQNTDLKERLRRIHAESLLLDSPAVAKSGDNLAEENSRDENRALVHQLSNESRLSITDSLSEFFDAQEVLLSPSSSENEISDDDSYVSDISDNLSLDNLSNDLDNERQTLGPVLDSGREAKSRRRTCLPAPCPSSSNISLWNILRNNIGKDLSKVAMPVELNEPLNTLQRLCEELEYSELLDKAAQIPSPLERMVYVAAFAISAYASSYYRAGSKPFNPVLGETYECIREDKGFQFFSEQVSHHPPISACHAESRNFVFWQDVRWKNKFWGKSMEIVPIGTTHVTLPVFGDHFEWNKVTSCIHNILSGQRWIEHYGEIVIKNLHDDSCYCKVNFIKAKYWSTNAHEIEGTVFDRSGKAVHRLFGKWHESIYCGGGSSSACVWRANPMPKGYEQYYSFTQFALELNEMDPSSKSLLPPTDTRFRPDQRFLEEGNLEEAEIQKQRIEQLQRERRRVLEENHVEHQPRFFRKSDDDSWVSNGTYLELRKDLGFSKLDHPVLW

Compound in the first test: CC1=C(C=C(C=C1)NC(=O)C2=CC(=CC=C2)C(C)(C)C#N)NC3=CC4=C(C=C3)N=CN(C4=O)C
The experiment in a line: log2 fold change, soluble protein after heating vs DMSO (PISA); higher = thermal stabilisation; K562 cells, 10 uM, 30 min; active = over 0.2 and 3.5 SD of the protein, either way, in both replicates (recomputed). The method, boiled down:
(§1)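 For each measurement, 10 μM compound was applied for 30 min to K562 cells at 2×10^6 cells/mL. Aliquots were heated for 3 min across 48°C-58°C, pooled, and extracted in PBS with 0.5% NP-40 at 4°C; the supernatant after 21,000xg for 90 min was soluble protein. This was quantified by TMTpro 16plex LC-MS/MS with channel sums equalised, and thermal stability was reported relative to control samples from duplicates, on a log2 fold-change scale.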
As for NUDT7 (UniProt P0C024), the log2 fold change is 0.016 (inactive).
As for OPHN1 (UniProt O60890), the log2 fold change was -0.146 (inactive).
In the case of MTHFD1, A0A384N5Y3, the log2 fold change was 0.036 (inactive).
Same read-out and setting: next, NAA11 (UniProt Q9BSU3): -0.375 (inactive); MYSM1 (UniProt Q5VVJ2): 0.067 (inactive); NECTIN2 isoform 2 (UniProt Q92692): -0.037 (inactive).
In the case of MRPL46 (UniProt Q9H2W6), the log2 fold change was 0.061 (inactive).
As to MRPS33 (UniProt Q9Y291), the log2 fold change is 0.075 (inactive).
Still for that read-out and setting: the same measure for MT-ND1 (UniProt P03886): -0.002 (inactive); for NCBP2AS2 (UniProt Q69YL0): 0.069 (inactive).
On the same count and under the same terms, the same measure for NCOA5 (UniProt Q9HCD5): 0.076 (inactive).
On to MRPS26 (UniProt Q9BYN8), for which the log2 fold change is 0.021 (inactive).
The same measure, in the same setting: next, MRFAP1 (UniProt Q9Y605): -0.073 (inactive).
Turning to ORC5 (UniProt O43913), the log2 fold change was -0.193 (inactive).
The same measure, in the same setting: the same measure for NEK3 (UniProt P51956): 0.058 (inactive).

Compound in the next test: CC1=C(C=C(C=C1)NC(=O)C2=CC(=CC=C2)N(C)C)NC(=O)C3=CC=C(C=C3)O
Described as above. The method, boiled down:
as §1
In the case of NFYB (UniProt P25208), the log2 fold change was -0.118 (inactive).
NME7 (UniProt Q9Y5B8): the log2 fold change is -0.089 (inactive).
Same read-out and setting: next, MPHOSPH8 isoform 2 (UniProt Q99549): 0.179 (inactive); NPM3 (UniProt O75607): -0.004 (inactive); OAF (UniProt Q86UD1): -0.119 (inactive).
Still for that read-out and setting: next, MTFR1L (UniProt Q9H019): -0.006 (inactive); NA, A0A2R8Y3M9: 0.546 (inactive); NME2P1 (UniProt O60361): 0.017 (inactive).
MON1A (UniProt Q86VX9): the log2 fold change is 0.004 (inactive).
Still for that read-out and setting: next, NCOA7 (UniProt Q8NI08): -0.045 (inactive); NCK1 (UniProt P16333): -0.068 (inactive).
The same measure, in the same setting: next, PAFAH2 (UniProt Q99487): 0.006 (inactive); NAT14 (UniProt Q8WUY8): -0.054 (inactive).
On the same count and under the same terms, the same measure for NUMBL (UniProt Q9Y6R0): -0.045 (inactive); for NDFIP1 (UniProt Q9BT67): -0.125 (inactive).
In the case of NA isoform 3 (UniProt Q4G0T1), the log2 fold change was 0.035 (inactive).
Same read-out and setting: next, PACS1 (UniProt Q6VY07): -0.031 (inactive); NPC1 (UniProt O15118): 0.01 (inactive); MRPS21 (UniProt P82921): -0.059 (inactive).
Same read-out and setting: next, MRPS16 (UniProt Q9Y3D3): -0.052 (inactive); NOP58 (UniProt Q9Y2X3): -0.012 (inactive); MYLK (UniProt Q15746): 0.108 (inactive).
As for MLX (UniProt Q9UH92), the log2 fold change was -0.027 (inactive).
As to OSBPL3 (UniProt Q9H4L5), the log2 fold change is 0.04 (inactive).
For NUDT7 (UniProt P0C024), the log2 fold change is -0.021 (inactive).
Same read-out and setting: the same measure for OPHN1 (UniProt O60890): -0.029 (inactive); for MTHFD1, A0A384N5Y3: -0.107 (inactive); for NAA11 (UniProt Q9BSU3): 0.006 (inactive).
Turning to MYSM1 (UniProt Q5VVJ2), the log2 fold change was -0.298 (inactive).
Same read-out and setting: next, NECTIN2 isoform 2 (UniProt Q92692): 0.011 (inactive); MRPL46 (UniProt Q9H2W6): -0.044 (inactive).
Same read-out and setting: next, MRPS33 (UniProt Q9Y291): -0.078 (inactive); MT-ND1 (UniProt P03886): 0.028 (inactive).
Turning to NCBP2AS2 (UniProt Q69YL0), the log2 fold change was 0.017 (inactive).
Regarding NCOA5 (UniProt Q9HCD5), the log2 fold change was 0.134 (inactive).
In the case of MRPS26 (UniProt Q9BYN8), the log2 fold change is -0.083 (inactive).
On to MRFAP1 (UniProt Q9Y605), for which the log2 fold change is -0.011 (inactive).
With ORC5 (UniProt O43913), the log2 fold change was -0.089 (inactive).
On to NEK3 (UniProt P51956), for which the log2 fold change is -0.055 (inactive).

Compound in the next test: CC1=CC=C(C=C1)SC2=C3C=C(SC3=CN=C2)C(=O)N
Described as above. The procedure, abridged: as §1
Consider NFYB (UniProt P25208), for which the log2 fold change was -0.023 (inactive).
With NME7 (UniProt Q9Y5B8), the log2 fold change was -0.021 (inactive).
Consider MPHOSPH8 isoform 2 (UniProt Q99549), for which the log2 fold change is -0.159 (inactive).
Still for that read-out and setting: next, NPM3 (UniProt O75607): -0.005 (inactive); MTFR1L (UniProt Q9H019): 0.008 (inactive).
NA, A0A2R8Y3M9: the log2 fold change is 0.225 (inactive).
With NME2P1 (UniProt O60361), the log2 fold change was 0.065 (inactive).
The same measure, in the same setting: next, MON1A (UniProt Q86VX9): -0.061 (inactive); NCOA7 (UniProt Q8NI08): 0.015 (inactive); NCK1 (UniProt P16333): 0.208 (inactive).
Still for that read-out and setting: the same measure for PAFAH2 (UniProt Q99487): 0.019 (inactive).
As for NAT14 (UniProt Q8WUY8), the log2 fold change is 0.011 (inactive).
On to NUMBL (UniProt Q9Y6R0), for which the log2 fold change is -0.018 (inactive).
As to NA isoform 3 (UniProt Q4G0T1), the log2 fold change was 0.008 (inactive).
Regarding PACS1 (UniProt Q6VY07), the log2 fold change was -0.021 (inactive).
Turning to NPC1 (UniProt O15118), the log2 fold change is 0.006 (inactive).
The same measure, in the same setting: next, MRPS21 (UniProt P82921): 0.215 (inactive); MRPS16 (UniProt Q9Y3D3): 0.006 (inactive); NOP58 (UniProt Q9Y2X3): -0.058 (inactive).
Same read-out and setting: the same measure for MYLK (UniProt Q15746): -0.013 (inactive); for MLX (UniProt Q9UH92): 0.082 (inactive).
On the same count and under the same terms, the same measure for OSBPL3 (UniProt Q9H4L5): 0.006 (inactive).
As to MTHFD1, A0A384N5Y3, the log2 fold change is -0.055 (inactive).
For NAA11 (UniProt Q9BSU3), the log2 fold change is 0.06 (inactive).
The same measure, in the same setting: the same measure for MRPL46 (UniProt Q9H2W6): -0.009 (inactive); for MRPS33 (UniProt Q9Y291): -0.025 (inactive); for MT-ND1 (UniProt P03886): -0.008 (inactive).
Still for that read-out and setting: next, NCBP2AS2 (UniProt Q69YL0): 0.162 (inactive); NCOA5 (UniProt Q9HCD5): 0.099 (inactive).
On the same count and under the same terms, the same measure for MRPS26 (UniProt Q9BYN8): 0.002 (inactive); for MRFAP1 (UniProt Q9Y605): 0.101 (inactive); for ORC5 (UniProt O43913): 0 (inactive).
NEK3 (UniProt P51956): the log2 fold change was 0.052 (inactive).
